# Screening results deposited in PubChem BioAssay by The Scripps Research Institute Molecular Screening Center.
# This is one part of a sample in which hits are shown more often than they occur.
# TTR transcr act: activators of transthyretin transcription; SH-SY5Y TTR promoter Gaussia luciferase, luminescence; 100% = recombinant luciferase protein wells; activation, % at 16.7 µM; hit rate 1.3% among 92,000; AID 1117267;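 active means activation above the mean of all tested compounds plus 3 SD, cut at about 9.5% in these data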;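 further: cells exposed to compounds for one day before reading; 0% = median of all test compound wells on the plate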
# TTR inh HuH7: counter-screen for TTR activators: TTR transcription inhibitors in HuH7 cells | shares compounds with TTR transcr act | inhibition, % at 16.7 µM | hit rate 4% among 1,100 | AID 1117279 | HuH7 TTR promoter-Gaussia luciferase reporter, luminescence;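 active means average inhibition above the solvent-only control wells' mean plus 3 SD, cut at about 15% in these data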;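 further: 0% = cells with DMSO only and 100% = cells with inhibitor control FD; inhibitors lower well luminescence so higher value means more inhibition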
# TTR up confirm: confirmation of human transthyretin transcription activators; shares compounds with TTR transcr act; SHSY5Y TTR promoter Gaussia luciferase, luminescence; 100% = purified Lucia enzyme wells, no cells; activation, % at 16.7 µM; 1,100 tested, under 10 active; AID 1117280;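 active means mean activation above a set limit taken from the earlier primary screen, cut at about 11% in these data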;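 further: 0% = DMSO-treated cells and 100% = recombinant Lucia luciferase without cells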
# The depositor's hits bear a star.
SMILES,TTR transcr act,others
COc1ccc(-c2cc(=O)c3c(OC)c(OC)c(OC)c(OC)c3o2)cc1,-2.6,
C=CC[C@@H](CC(=O)OC(C)(C)C)C(=O)OC[C@@H]1CCCN1C(=O)[C@H](CC=C)CC(=O)NCCO,-0.2,
O=C(NCc1ccc(F)c(F)c1)C1CCC(=O)N(CCc2ccccc2)C1 (stereo not drawn),1.1,
CC1CCCCC1NS(=O)(=O)c1ccc(-n2cnnn2)cc1 (stereo not drawn),0.5,
C=CC[C@@H](CC(=O)NCCO)C(=O)N[C@@H](C)COC(=O)[C@@H](CC=C)Cc1ccc(F)cc1,20.5*,TTR inh HuH7=-15.2;TTR up confirm=0.3
O=C1C2C3C=CC(C3)C2C(=O)N1c1nccs1 (stereo not drawn),14.6*,TTR inh HuH7=-6.3;TTR up confirm=-0.4
COc1cc(NC(=S)N(C)CCC#N)c(OC)cc1Cl,11.2*,TTR inh HuH7=-5.9;TTR up confirm=-0.6
COC(CNC(=O)[C@H](Cc1ccccc1)NC1(C(=O)NC2CCCCC2)CCCC1)OC,-0.2,
CCOC(=O)CCCC(=O)N1CCOCCOCCN(C(=O)CCCC(=O)OCC)CCOCCOCC1,-1.4,
CCCC1CCC2(CC1)CCC2OC(=S)Nc1cccc(C(F)(F)F)c1 (stereo not drawn),1.5,
N#Cc1ccc(Cn2ccc3ccc(-c4ccc5ccn(Cc6ccc(C#N)cc6)c5c4)cc32)cc1,0.3,
COC(=O)[C@]12C[C@H](CC(=O)NCc3cccc(C(F)(F)F)c3)C(=O)N(Cc3ccco3)C1=C[C@H](COCc1ccccc1)O[C@@H]2C,0.2,
Cc1c(C2(O)CCCCC2)[nH]c2ncccc12,11.2*,TTR inh HuH7=-15.7;TTR up confirm=0.1
CC(C)(C)OC(=O)N1C(=O)[C@](OC(=O)c2ccccc2)(c2ccc(F)cc2)c2ccccc21,21.1*,TTR inh HuH7=4.4;TTR up confirm=-0.8
O=c1c2c3c(sc2n2c(=S)[nH]nc2n1-c1ccccc1)CCC3,1.5,
O=C(O)c1cc([N+](=O)[O-])ccc1-c1ccc([N+](=O)[O-])cc1C(=O)O,-0.3,
CCOC(=O)[C@@]12CCC3=C1N(CCC3)C(=O)[C@H](CC(=O)NCc1cccc(C(F)(F)F)c1)C2,0.2,
CC(c1ccccc1)N1CC[C@H]2C=CC[C@@H](C(=O)Nc3cccc(Cl)c3)[C@H]2C1=O (stereo partly drawn),-1.4,
CN(C)C=Nc1nonc1-c1ncn[nH]1,0.0,
NC1=NC(=O)C(CC(=O)NCc2ccccc2)S1 (stereo not drawn),5.6,
CC(C)Oc1ccc(Oc2ccc(C#C[C@H](C)N3C(=O)c4ccccc4C3=O)cc2)cn1,2.5,
COc1ccc(N2C(=O)C3C4C=CC(C4)C3C2=O)nn1 (stereo not drawn),0.5,
CCCCCn1nnnc1C1(C)CCCCC(=O)N1Cc1ccco1 (stereo not drawn),1.1,
CC(C)CNC(=O)OCc1cn(Cc2c(F)cccc2F)nn1,0.9,
CCOC(=O)[C@]12CCCC3=C1N(CCC3)C(=O)[C@@H](CC(=O)NCc1ccccc1)C2,-0.6,
SMILES,TTR transcr act,others
Nc1nc(NCC2CCCO2)nc(Nc2ccc(Cl)cc2)c1[N+](=O)[O-] (stereo not drawn),3.0,
CN(c1ccccc1)S(=O)(=O)c1cccc(NC(=O)CSc2nnc(C3CC3)n2C)c1,2.0,
O=C1c2ccccc2C(=O)N1c1nccs1,-0.3,
O=C(CN(Cc1ccco1)Cc1cccs1)N1CCN(S(=O)(=O)c2cccc(F)c2)CC1,-1.3,
Cc1occc1CNc1ncnc2ccc(-c3ccc4c(c3)OCO4)cc12,1.9,
O=C(NCCc1c[nH]c2ccccc12)OCc1cn(-c2ccc(Cl)cc2)nn1,-0.7,
COC(=O)[C@]12CCCCC=C1N(Cc1ccc(OC)cc1)C(=O)[C@@H]2CC(=O)NCCC(C)C,-1.0,
CCCC[C@H]1C2CC(OC(=O)Nc3ccccc3Cl)C(C2)[C@H]2CCCCN21 (stereo partly drawn),-0.1,
COc1cc2c(cc1OC)C(c1cccc(F)c1)CC(=O)N2 (stereo not drawn),18.1*,TTR inh HuH7=1.5;TTR up confirm=-0.3
CCCCCCC(=O)O,0.3,
COc1ccc(-c2nc3cc(C)c(Br)c(C)n3c2CC2CCCCC2)cc1OC,2.3,
O=C(N/C(=C/c1cccnc1)C(=O)N1CCOCC1)c1ccccc1F,20.2*,TTR inh HuH7=-2.8;TTR up confirm=-0.8
Cc1noc(NC(=O)c2ccc(F)cc2)c1C#N,14.4*,TTR inh HuH7=-17.2;TTR up confirm=-0.2
COC(=O)[C@]12C[C@H](CC(=O)N3CCOCC3)C(=O)N(Cc3ccc4c(c3)OCO4)C1=C[C@H](C(C)C)O[C@@H]2C1CC1,-1.4,
Cc1cc2nc(-c3cccc(Cl)c3)c(CC3CCCCC3)n2c(C)c1Br,2.1,
CSc1ncccc1C(=O)OCc1c(F)cccc1Cl,-0.2,
CC(=O)Nc1sc2c(c1-c1nc3ccccc3s1)CCOC2,-0.7,
Cc1ccc(-c2cc(C#N)c3n(c2=O)CCC3)cc1,-1.2,
CN1C2=N[C@H](c3cccc(C(F)(F)F)c3)CC(=O)N2/C(=C\c2ccccc2)[C@H]1c1ccccc1,3.8,
O=C/C(=C\Nc1ccccn1)c1nc2ccccc2o1,10.9*,TTR inh HuH7=25.2*;TTR up confirm=-1.0
Cc1ccc(C(=O)CNc2ccc(C)cc2C)cc1,5.4,
CCOC(=O)[C@]12CCCC=C1N(Cc1ccc(OC)cc1)C(=O)[C@@H]2CC(=O)NCc1cccc2ccccc12,-1.4,
CCOc1cc(C2NC(=O)NC(C)=C2C(=O)OC(C)CC)cc(Br)c1O (stereo not drawn),2.4,
COc1cc(/C=C/C(=O)O)cc(S(=O)(=O)NNC(=O)c2cc(C)oc2C)c1OC,4.0,
Cc1cccc(N(Cc2cc3cc(C)ccc3[nH]c2=O)C(=O)c2cccs2)c1,-1.6,
SMILES,TTR transcr act,others
COc1ccc(C(=O)COc2nc(C)cc(C)c2C#N)cc1,7.2,
O=C(CN1CCN(CC(=O)Nc2ccc(Cl)cc2)CC1)Nc1ccc(F)cc1,10.7*,TTR inh HuH7=-0.8;TTR up confirm=0.5
CCN(c1ccccc1)S(=O)(=O)c1ccc(F)cc1,0.8,
Cc1cccc(C(=O)Nc2onc(C)c2C#N)c1,4.9,
CCC(C)NC(=O)Cn1c(=O)sc2ccccc21 (stereo not drawn),3.2,
Cc1cccc(NC(=O)CCC(=O)N/N=C/c2ccco2)c1,9.7*,TTR inh HuH7=-15.1;TTR up confirm=0.0
O=C/C(=C\Nc1ccccn1)c1nc2cc(Cl)ccc2o1,1.0,
CCOC(=O)[C@]12CCCC=C1N(CCCOC)C(=O)[C@@H]2CC(=O)NCC12CC3CC(CC(C3)C1)C2,2.7,
COc1ccc(C2(C)NC(=O)N(CC(=O)N(c3ccccc3)C3CCS(=O)(=O)C3)C2=O)cc1 (stereo not drawn),-1.0,
CC(C(=O)Nc1ccc(C#N)cc1)N(C)Cc1cccs1 (stereo not drawn),0.4,
COC(=O)[C@@]12CCCCC3=C1N(CCC3)C(=O)[C@H]2CC(=O)NCC1CCCCC1,-0.3,
CC(=O)c1ccc(CC2SC(N)=NC2=O)cc1 (stereo not drawn),2.5,
CN(C)c1ccc(NC(=O)Cn2ncn3c(cc4ccccc43)c2=O)cc1,-0.8,
O=C(Cc1cccs1)N1CCN(S(=O)(=O)c2ccc(F)c(F)c2)CC1,10.3*,TTR inh HuH7=-11.0;TTR up confirm=0.6
Cn1nnc(NC(=S)NC(=O)/C=C/c2ccco2)n1,7.8,
COC(=O)C[C@H]1CC[C@@H]2[C@@H](COc3ccc(NS(=O)(=O)c4ccccc4Cl)cc3C(=O)N2C)O1,-1.5,
